The results in this text go back to PubChem BioAssay AID1259415 (National Center for Advancing Translational Sciences (NCATS), 2018).

Values joined by “and” are separate entries in the source; they are usually repeats but may differ in a detail not shown here. Equal values may be shown once. Screen size: about 410,000 compounds; about 18,000 (4.4%) were called active. Inconclusive results (about 7%) are left out. For the sample, actives were picked, then their nearest neighbours and some compounds at random. A number with no mark means an inactive call. No stated cut-off is given here; in the data, active means activity change below about -60%; inconclusive means no clear call, values can overlap the other calls; inactive means above about -39%.
On the % scale 0 is the no-effect control and ±100 the full control effect.

This assay in a line: qHTS Assay for inhibitors of the human cytomegalovirus (HCMV). The settings on record: HFF cells, HCMV-luciferase reporter, 72 h; at 57.5 µM; stronger effect = lower value. The essentials: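 Two-dose cell screen: HFF monolayers treated with compounds and infected with luciferase-expressing HCMV at 1 PFU/cell, 72 h at 37C, then lysed for luciferase measurement.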
For `Oc1ccc(Br)cc1/C=N/Nc1ccccn1`, the activity change, negative = inhibition was -97% (active).

Take `COc1cccc(-c2nc3ccc(N4CCN(C)CC4)cc3[nH]2)c1`: the activity change, negative = inhibition was -68.2% (active).

For `C/C(=N\OCC(=O)Nc1ccc(Br)cc1)c1cccs1`, the activity change, negative = inhibition is -6.56%.

For `CCS(=O)(=O)N1CCc2cc(C(=O)N3CCN(c4ccccc4OC)CC3)ccc21`, the activity change, negative = inhibition is 10.3%.

As for `COCCNc1ncnc2c1c(-c1ccccc1)cn2-c1ccc(C)c(Cl)c1`, the activity change, negative = inhibition was -33.4%.

For the molecule `CCCN(CCC)CCCNC(=O)Cn1cc2c(n1)-c1c(oc(C(=O)N3CCCC3)c1C)CC2`, the activity change, negative = inhibition was -39.7%.

Consider `CC(=O)Nc1cccc(-c2ccnc3c2CC(C)(C(=O)NCc2ccccc2)O3)c1` (centres undefined), for which the activity change, negative = inhibition is -79.4% (active).

For `CCOc1ccc(-c2nnc3ccc(SC)nn23)cc1`, the activity change, negative = inhibition is -19.6%.

As for `COc1cc(NC(=O)c2ccccc2NS(=O)(=O)c2ccc(Cl)s2)cc(OC)c1`, the activity change, negative = inhibition is -99.7% (active).

Take `O=C(Nc1ccccc1Br)c1cc(CN2CCCC2)on1`: the activity change, negative = inhibition is 27.2%.

With `Cc1ccccc1S(=O)(=O)N[C@H]1CC[C@@]23CCCN2C(=O)CCC[C@H]3[C@H]1C`, the activity change, negative = inhibition is -19.4%.

Consider `CN(C)C(CNC(=O)c1cc(Br)c(Br)s1)c1ccco1` (centres undefined), for which the activity change, negative = inhibition is -67.9% (active).

With `N#C/C(=C\c1cccc(F)c1)c1nc(-c2cc3c(ccc4ccccc43)oc2=O)cs1`, the activity change, negative = inhibition is 1.4%.

Regarding `O=C(Nc1cc(Cl)cc(Cl)c1)c1ccc2c(c1)N(Cc1cccc(Cl)c1)C(=O)c1ccccc1S2=O` (centres undefined), the activity change, negative = inhibition is 16.5%.

As for `COc1ccc(C)cc1NC(=O)c1[nH]c(C)c(C(C)=O)c1C`, the activity change, negative = inhibition is 106%.

Consider `COc1cccc(CNn2cn[nH]c2=S)c1OCc1ccccc1`, for which the activity change, negative = inhibition was -23.6%.

For the molecule `CCN1CCc2nc3sc(C(=O)Nc4ccccc4OC(F)(F)F)c(N)c3cc2C1`, the activity change, negative = inhibition is -25.3%.

Regarding `COc1ccc(S(=O)(=O)n2nc(C)c(S(=O)(=O)N3CCCCCC3)c2C)cc1`, the activity change, negative = inhibition is -17.6%.

Take `Cc1ccc(S(=O)(=O)N2CCN(c3ncnc4ccccc34)CC2)cc1`: the activity change, negative = inhibition was -87.3% (active).

Take `CC1(c2cccc([N+](=O)[O-])c2)CC(C)(C)N(C(=O)c2ccccc2)c2ccccc21` (centres undefined): the activity change, negative = inhibition is -23.1%.

For the molecule `CCOc1ccc(CNC(=O)c2cccc(Nc3nc4ccccc4n4nnnc34)c2)cc1OC`, the activity change, negative = inhibition is -17.1%.

Regarding `O=C(c1ccc(Cl)cc1)N1N=C(c2ccccn2)CC1(O)C(F)(F)F` (centres undefined), the activity change, negative = inhibition was -98.8% (active).

`CCOC(=O)c1ccc(NC2=CC(c3ccc(OCC)cc3)N(c3ccc(C(=O)OCC)cc3)C2=O)cc1` (centres undefined): the activity change, negative = inhibition is 18.7%.

As for `COCC(C)n1c(C)cc(C(=O)CSc2cc(C)c3ccccc3n2)c1C` (centres undefined), the activity change, negative = inhibition was -3.64%.

Take `CCc1ccc(NC(=O)CSc2nc3c([nH]c4ccccc43)c(=O)n2-c2cccc(OC)c2)cc1`: the activity change, negative = inhibition is 20.7%.

In the case of `Nc1cc(N2CCCCCC2)c2nonc2c1[N+](=O)[O-]`, the activity change, negative = inhibition is -24.1%.

On to `Cc1ccccc1Nc1scc(-c2ccc(Br)cc2)[n+]1-c1ccccc1C`, for which the activity change, negative = inhibition was -68.6% (active).

Take `CCOc1ccc2oc(=O)cc(CN3CCN(C(=O)c4ccc(F)cc4)CC3)c2c1`: the activity change, negative = inhibition was -25.5%.

In the case of `N#Cc1nc(/C=C/c2ccc(F)cc2)oc1NCc1ccc(F)cc1`, the activity change, negative = inhibition is -13.8%.

On to `COc1cc(Cl)cc(C2NC(=O)NC(C)=C2C(=O)NCc2ccccc2)c1O` (centres undefined), for which the activity change, negative = inhibition is 3.06%.

For the molecule `C[C@@H](NC(=O)OC(C)(C)C)c1nnc(S(=O)(=O)Cc2ccccc2)o1`, the activity change, negative = inhibition was -105% (active).

For `Cc1cccc(NC(=O)c2nnn(CC(=O)Nc3ccc(C(C)C)cc3)c2N)c1C`, the activity change, negative = inhibition was 3.95%.

With `CCOc1ccc(CCNC(=O)C2CCN(c3ccc(N4CCOCC4)nn3)CC2)cc1OCC`, the activity change, negative = inhibition was 2.74%.

In the case of `CC(C)[C@@H](NC(=O)OC(C)(C)C)C(=O)NCC1CCC(C(=O)N[C@@H](Cc2ccccc2)C(=O)O)CC1` (some centres undefined), the activity change, negative = inhibition is -17.7%.

With `Cc1nc2c(-c3ccccc3)c(C)nn2c(C)c1CCC(=O)NCCc1ccccc1`, the activity change, negative = inhibition was 11.4%.

Turning to `COc1ccccc1NC(=O)C1=C(C)Nc2ncnn2C1c1sccc1C` (centres undefined), the activity change, negative = inhibition is 18%.

`Cc1cccc(N2CCN(C(=O)COCc3cc(-c4ccc5c(c4)OCO5)on3)CC2)c1C`: the activity change, negative = inhibition was 10.8% and 0.0657%.

Turning to `O=C(Nc1c(Cl)c(C2CC2)nn1-c1ccccc1)C(Cl)(Cl)Cl`, the activity change, negative = inhibition is 12.3%.

With `CCOc1ccc(Nc2nc3c(S(=O)(=O)c4cccc(Cl)c4)nnn3c3ccsc23)cc1`, the activity change, negative = inhibition was 16.8%.

In the case of `CCOC(=O)c1ccc(NC(=O)CCS(=O)(=O)c2ccc(C)cc2)cc1`, the activity change, negative = inhibition is 0%.

Consider `Cc1[nH]c2ccccc2c1C(=O)C(C)Sc1nnc(C2CC2)o1` (centres undefined), for which the activity change, negative = inhibition is 0%.

As for `Cc1cccc(CN2CCN(C3CN(Cc4cn(Cc5ccccc5F)nn4)S(=O)(=O)C3)CC2)c1` (centres undefined), the activity change, negative = inhibition is -0.715%.

Turning to `Cc1nc(CNS(=O)(=O)c2ccc(Oc3ccccc3)cc2)cs1`, the activity change, negative = inhibition was -90.1% (active).

As for `O=C(C[n+]1cc(-c2ccc(Cl)c(Cl)c2)n2c1CCC2)c1cccs1`, the activity change, negative = inhibition is -37.8%.

For the molecule `CC(C)Cn1c(C2CC(=O)N(c3ccccc3Cl)C2)nc2ccccc21` (centres undefined), the activity change, negative = inhibition was -19.6%.

For the molecule `O=C(NCCS(=O)(=O)N1CCN(c2ccc(F)cc2)CC1)c1ccccc1Br`, the activity change, negative = inhibition was 20.8%.

For `CC(C)C(C)(C#N)NC(=O)CSc1nncn1-c1ccccc1` (centres undefined), the activity change, negative = inhibition is -23%.

As to `Cc1ccc(OCC(=O)Nc2ccc(C(=O)O)cc2NC(=O)COc2ccc(C)c(C)c2)cc1C`, the activity change, negative = inhibition was -98.3% (active).

Take `Cc1nn(C(C)C(=O)Nc2ccc(C(C)C)cc2)c(=O)c2c1sc1ccccc12` (centres undefined): the activity change, negative = inhibition was -9.99%.

In the case of `Cc1ccc(S(=O)(=O)c2cn(Cc3ccccc3)c3cc(N4CCCC4)c(F)cc3c2=O)c(C)c1`, the activity change, negative = inhibition was 10.5%.

Consider `CCOC(=O)CSc1nnc(CNC(=O)Cc2ccccc2)n1-c1ccccc1OC`, for which the activity change, negative = inhibition is -26.6%.

Turning to `O=C(Cn1cnc2ccccc2c1=O)NNC(=O)c1ccccc1F`, the activity change, negative = inhibition is -0.88%.

In the case of `Cn1nc(C(=O)OCC(=O)N(Cc2ccccc2)C(C)(C)C)c2ccccc2c1=O`, the activity change, negative = inhibition was 2.54%.

In the case of `CCOc1ccccc1NC(=S)N1CCN(c2cccc(C)c2C)CC1`, the activity change, negative = inhibition was -37.3%.

For `COc1cccc(NC(=O)COC(=O)c2ccc3ccccc3n2)c1`, the activity change, negative = inhibition was 78.4%.

In the case of `Cc1cc(F)ccc1NC1(c2ccccc2)C(=O)c2ccccc2C1=O`, the activity change, negative = inhibition was 6.52%.

On to `Cc1ccc(Cn2c(=O)n(Cc3nc(-c4ccccc4)no3)c(=O)c3cc4c(cc32)OCO4)cc1`, for which the activity change, negative = inhibition is -3.37%.

As for `COc1ccccc1OC(C)C(=O)Nc1ccc(S(=O)(=O)Nc2nccs2)cc1` (centres undefined), the activity change, negative = inhibition is -71.4% (active).

`O=C1CCC(C(=O)OCC(=O)Nc2ccc(OC(F)F)cc2)=NN1`: the activity change, negative = inhibition is 5.49%.

As for `Cc1cccc(OCCNC(=S)NC(=O)c2cccnc2)c1`, the activity change, negative = inhibition was -37.9%.

In the case of `CCOC(=O)c1c(NC(=O)COc2cc(C)ccc2C(C)C)sc(C)c1C`, the activity change, negative = inhibition is 12.8%.

With `Cc1ccc(C)c(Nc2nnc(-c3ccc(C)c(S(=O)(=O)N4CCCCC4)c3)c3ccccc23)c1`, the activity change, negative = inhibition was -66.1% (active).

Take `COc1cc(C(=O)NCC(c2ccc(Cl)cc2)N2CCOCC2)cc(OC)c1OC` (centres undefined): the activity change, negative = inhibition was 3.59%.

With `O=C(CCNC(=O)c1ccccc1)NN=Cc1ccc(Br)o1`, the activity change, negative = inhibition is -13.4%.

In the case of `Cc1cc(C)cc(NC(=O)CCS(=O)(=O)c2cc3c4c(c2)CCN4C(=O)CC3)c1`, the activity change, negative = inhibition is -0.0143%.

`COC(=O)c1cnc(N2CCN(c3ccccc3OC)CC2)c2ccccc12`: the activity change, negative = inhibition was -6.88%.

For `CCN(CC)c1ccc(C(=O)NNC(=O)CCc2nc3ccccc3c(=O)[nH]2)cc1`, the activity change, negative = inhibition is -64.9% (active).

As to `CCOc1cccc(CC(=O)N2CCc3c([nH]c4ccccc34)C2c2ccc(F)cc2)c1OCC` (centres undefined), the activity change, negative = inhibition is -33.4%.

For `O=C(OCCOc1ccccc1Cl)c1cc(S(=O)(=O)N2CCCCC2)ccc1N1CCOCC1`, the activity change, negative = inhibition was -69.8% (active).

With `CC1=C(C)CC(C(=O)NNC(=O)c2ccccc2O)C(C(=O)O)C1` (centres undefined), the activity change, negative = inhibition is -89.9% (active).

Turning to `CCC(Cc1ccccc1)NS(=O)(=O)c1ccc2c(c1)NC(=O)CS2` (centres undefined), the activity change, negative = inhibition was -70.6% (active).

With `Cn1c(=O)c(=O)n(C)c2cc(NC(=O)c3ccccc3Br)ccc21`, the activity change, negative = inhibition is -5.7%.

For the molecule `Fc1cccc(-n2ncc3c2ncn2nc(-c4ccccc4Cl)nc32)c1`, the activity change, negative = inhibition is -25.2%.

On to `CC(c1ccco1)N(C(=O)c1ccc(S(=O)(=O)N2CCCCC2)cc1)c1ccccn1` (centres undefined), for which the activity change, negative = inhibition is -14.3%.

With `O=C(CN1CCN(Cc2ccc(F)cc2Cl)C1=O)NCc1cccs1`, the activity change, negative = inhibition is -20.5%.

For `COc1cccc(-n2c(SCC(=O)c3c[nH]c4ccccc34)nc3ccccc3c2=O)c1`, the activity change, negative = inhibition is -93.8% (active).

Take `COc1cccc(CNc2nc(NCc3ccccc3OC)nc3ccsc23)c1`: the activity change, negative = inhibition is -90.2% (active).

`Cc1ccccc1OCCC(=O)Nc1c(C)n(C)n(-c2ccccc2)c1=O`: the activity change, negative = inhibition is -31.3%.

On to `Cc1ccc(CC2CC(=O)N(c3nc(C)cc(C)n3)C2=O)cc1` (centres undefined), for which the activity change, negative = inhibition is -6.32%.

With `CCCOC(=O)c1c(NC(=O)c2cnn3c2NC(c2ccccc2)CC3C(F)(F)F)sc2c1CCCC2` (centres undefined), the activity change, negative = inhibition is -29.2%.

Consider `Cc1c(NC(=O)Cc2ccccc2)cccc1-c1nc2cccnc2s1`, for which the activity change, negative = inhibition was -66.4% (active).

As for `CCCCN(CCCNC(=O)c1cc(Nc2ccccc2OC)nc2ccccc12)c1ccccc1`, the activity change, negative = inhibition is -9.32%.

With `Cc1ccc(Cl)cc1NC(=O)/C(C#N)=C\c1cn(Cc2ccc(F)cc2)c2ccccc12`, the activity change, negative = inhibition was -6.14%.

`C#Cc1ccc(NC(=O)C2(C)CCN2C(=O)Cc2ccc(-c3ccccc3)cc2)cc1` (centres undefined): the activity change, negative = inhibition was -83.5% (active).

On to `Cn1cc(S(=O)(=O)N2CCCCCC2)cc1C(=O)N1CCN(c2ccc(F)cc2)CC1`, for which the activity change, negative = inhibition is -13.3%.

Take `Cc1cc(N2C(=O)C(=O)/C(=C(/O)c3ccccc3)C2c2cccc(Br)c2)no1` (centres undefined): the activity change, negative = inhibition was -20.6%.

Regarding `COc1ccccc1CC1(C)C(=O)Nc2ccc(OC(F)(F)F)cc21` (centres undefined), the activity change, negative = inhibition was -18.7%.

Consider `O=C(Cn1ncc2c3ccccc3n(Cc3ccccc3)c2c1=O)NCc1ccccn1`, for which the activity change, negative = inhibition was -12.1% and -33.7%.

Consider `NNc1cccc(C=Cc2ccccc2)cc1=O`, for which the activity change, negative = inhibition was 34%.
